The record followed here is PubChem BioAssay (NCATS).

Inconclusive results are not listed. The source made the active and inactive calls. Unless noted, the call rests on the fitted dose curve.

The target of test [1] is Bile acid receptor (Homo sapiens) (UniProt Q96RI1). Briefly: qHTS assay for small molecule antagonists of farnesoid X receptor signaling (AID 588526). Further: on the % scale 0 is the no-effect control and ±100 the full control effect. The method, boiled down:
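Beta-lactamase reporter antagonist mode: HEK293T FXR-UAS-bla cells, titrated compound, CDCA stimulation, 16 h 37 C, CCF4 dye 2 h RT. Data normalized to CDCA 50 uM and DMSO; Hill-fit IC50.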
On the technique in general: qHTS replaces the single test concentration by a dilution series.

Test [2] has the same target. The test is described as follows: qHTS assay for small molecule agonists of farnesoid X receptor signaling (AID 588527).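 Further: series mostly up to about 77 µM; 0% = vehicle basal and 100% = reference agonist.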 The conditions noted are these: HEK293T FXR-UAS-bla, beta-lactamase ratio, 16 h; activation: stronger effect = higher value. In short, it runs like this: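 Read-out: beta-lactamase reporter fluorescence with CCF4 substrate in GeneBLAzer FXR-UAS-bla HEK293T cells, after 16 h compound exposure at 37 C. Response scaled between DMSO basal (0%) and chenodeoxycholic acid at 100 uM (100%).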

Test [3] has as its target Peroxisome proliferator-activated receptor delta (Homo sapiens) (UniProt Q03181). Briefly: qHTS assay for small molecule agonists of peroxisome proliferator-activated receptor delta signaling (AID 588534).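 Further: 0% = DMSO basal wells and 100% = positive control agonist at 10 µM.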 In short, it runs like this:
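Cells carrying a PPAR-delta beta-lactamase reporter were treated with compounds for 18 h at 37 °C in agonist mode. CCF4 fluorescence was read after 2 h; EC50 and efficacy from Hill fits.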

A short description of test [4]: qHTS assay for small molecule antagonists of peroxisome proliferator-activated receptor delta signaling (AID 588535).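 Further: cells co-treated with a PPAR-delta agonist as stimulator during compound exposure.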 The conditions noted are these: HEK293T PPARd-UAS-bla, beta-lactamase FRET ratio, 18 h; 460 nm channel. In short, it runs like this:
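HEK293T PPAR-delta-UAS-bla cells, 4000/well, 2% charcoal/dextran FBS; 5 h 37 C; cpd titration; 18 h 37 C; CCF4 2 h RT; FI 460/530 nm; Hill fit → IC50, efficacy.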

Test [5] deals with Vitamin D3 receptor (Homo sapiens) (UniProt P11473). The test is described as follows: qHTS assay for small molecule antagonists of vitamin D receptor signaling (AID 588541).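 Further: receptor activated by calcitriol during compound treatment; series mostly up to about 77 µM; on the % scale 0 is the no-effect control and ±100 the full control effect.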 The method, boiled down: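 Antagonist-mode beta-lactamase reporter assay: HEK293T VDR-UAS-bla cells were exposed to titrated compound alongside 1-alpha,25-dihydroxyvitamin D3 at 3 nM final for 16 h. Values were normalized to the 50 nM agonist control and DMSO basal, with IC50 and efficacy from Hill equation fits.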
Vitamin D3 receptor (Homo sapiens), sequence (P11473 whole entry, looked up): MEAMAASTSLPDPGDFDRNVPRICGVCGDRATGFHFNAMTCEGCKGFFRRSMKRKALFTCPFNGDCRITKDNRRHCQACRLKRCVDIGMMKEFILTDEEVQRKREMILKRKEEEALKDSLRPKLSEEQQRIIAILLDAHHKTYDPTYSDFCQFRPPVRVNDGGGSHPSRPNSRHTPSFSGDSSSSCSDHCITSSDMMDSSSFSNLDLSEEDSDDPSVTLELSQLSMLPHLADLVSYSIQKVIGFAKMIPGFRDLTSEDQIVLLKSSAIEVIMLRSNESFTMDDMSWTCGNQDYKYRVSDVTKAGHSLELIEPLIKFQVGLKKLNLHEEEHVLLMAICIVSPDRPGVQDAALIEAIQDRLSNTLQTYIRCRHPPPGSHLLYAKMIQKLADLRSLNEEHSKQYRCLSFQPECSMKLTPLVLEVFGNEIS

The target is the same in test [6]. The test is described as follows: qHTS assay for small molecule agonists of vitamin D receptor signaling (AID 588543).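 Further: 0% = DMSO basal and 100% = reference agonist control.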 In short, it runs like this:
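β-lactamase reporter, VDR-UAS-bla HEK293T, agonist mode. Cells plated 5 h at 37 °C, compound titration 16 h at 37 °C, CCF4 dye 2 h RT, ratio 460/530 nm. Hill fit → EC50, efficacy vs 50 nM 1α,25-(OH)2D3.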

The target in test [7] is Retinoic acid receptor RXR-alpha (Homo sapiens) (UniProt P19793). The test is described as follows: qHTS assay for small molecule agonists of retinoid X receptor alpha signaling (AID 588544).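 Further: 0% = DMSO basal wells and 100% = reference agonist.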
Retinoic acid receptor RXR-alpha (Homo sapiens), sequence (P19793 whole entry, looked up): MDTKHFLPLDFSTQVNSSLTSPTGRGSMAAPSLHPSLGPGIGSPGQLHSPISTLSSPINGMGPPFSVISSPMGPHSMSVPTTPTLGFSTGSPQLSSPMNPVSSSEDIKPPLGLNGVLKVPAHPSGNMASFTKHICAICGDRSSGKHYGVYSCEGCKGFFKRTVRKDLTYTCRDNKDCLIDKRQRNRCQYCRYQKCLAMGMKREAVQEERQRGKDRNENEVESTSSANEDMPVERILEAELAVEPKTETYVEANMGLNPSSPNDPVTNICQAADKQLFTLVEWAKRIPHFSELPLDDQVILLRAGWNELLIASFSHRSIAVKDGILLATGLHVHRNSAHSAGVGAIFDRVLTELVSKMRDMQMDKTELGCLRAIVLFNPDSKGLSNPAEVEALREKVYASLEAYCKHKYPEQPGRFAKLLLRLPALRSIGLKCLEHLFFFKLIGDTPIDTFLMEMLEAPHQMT
Test [8] concerns the target Thyroid hormone receptor beta (Homo sapiens) (UniProt P10828). The test is described as follows: qHTS assay for small molecule agonists of thyroid hormone receptor beta signaling (AID 588545).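 Further: 0% = DMSO only and 100% = 10 nM T3.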 The method, boiled down:
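Beta-lactamase reporter activity under TR response element control is measured in HEK 293 cells after 18 hrs compound exposure. Signal is ratiometric CCF4 fluorescence, 460/530 nm.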

Test [9] is described as follows: qHTS assay for small molecule antagonists of retinoid X receptor alpha signaling (AID 588546; active means well fitted inhibition curve with a large enough effect in the signal ratio, with a control signal flat, not every such curve was filed as active; the % refers to the signal ratio;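 further: cells stimulated with 9-cis-retinoic acid as agonist; on the % scale 0 is the no-effect control and ±100 the full control effect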). The conditions noted are these: HEK293T RXRa-UAS-bla, beta-lactamase ratio, antagonist mode; measured here: W530 green channel, cytotoxicity proxy. The method, boiled down:
(§1)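 Beta-lactamase reporter inhibition, read as CCF4 fluorescence ratio (ex 405, em 460/530 nm) after 2 h at RT. HEK293T UAS-bla cells, 2500/well, were stimulated with 9-cis-RA at 500 or 100 nM final alongside test compound for 18 h at 37 C.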

The target in test [10] is Retinoic acid receptor RXR-alpha (Homo sapiens) (UniProt P19793). Described as above. The settings on record: HEK293T RXRa-UAS-bla, beta-lactamase ratio, antagonist mode. In short, it runs like this: as §1
In test [11] the target is Thyroid hormone receptor beta (Homo sapiens) (UniProt P10828). The test is described as follows: qHTS assay for small molecule antagonists of thyroid hormone receptor beta signaling (AID 588547; active means well fitted inhibition curve with a large enough effect in the signal ratio, with a control signal flat, not every such curve was filed as active; the % refers to the signal ratio;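 further: cells stimulated with 0.4 nM T3 agonist during compound exposure; series mostly up to about 77 µM; on the % scale 0 is the no-effect control and ±100 the full control effect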). The conditions noted are these: TR-UAS-bla HEK293, beta-lactamase ratio, antagonist mode, 18 h. In short, it runs like this:
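Inhibition of T3-driven (0.4nM final) beta-lactamase reporter activity was measured over 0.59 nM to 92 uM compound after 18 h at 37 C. The cells were GripTite HEK293 TR-UAS-bla in charcoal/dextran-stripped serum, with CCF4 ratio read-out and IC50 from Hill fits.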

Test [12] is described as follows: qHTS assay for small molecule activators of the p53 signaling pathway (AID 651743; active means well fitted activation curve with a large enough effect in the signal ratio, not every such curve was filed as active; the % refers to the signal ratio; further: series mostly up to about 92 µM; % of control where 0% means no effect). The conditions noted are these: HCT-116 p53RE-bla, beta-lactamase FRET ratio, 16 h; activation: stronger effect = higher value. In short, it runs like this: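 Read-out is fluorescence intensity from the LiveBLAzer B/G FRET substrate, added for 2 hours at room temperature after HCT-116 p53RE-bla cells had been incubated with compounds for 16 hours at 37 C.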

The nature of test [13]: qHTS assay for small molecule activators of the nuclear factor-kappa B (NF-kB) signaling pathway (AID 651749; active means well fitted activation curve with a large enough effect in the signal ratio; the % refers to the signal ratio; further: series mostly up to about 77 µM; % of control where 0% means no effect). The conditions noted are these: NF-kB-bla ME-180 cells, beta-lactamase FRET ratio, 16 h; activation: stronger effect = higher value. The method, boiled down:
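Readout: beta-lactamase reporter driven by an NF-kB response element, detected fluorescently as loss of FRET. Cells were the ME-180 line, treated 16 hr at 37C with pin-transferred compound.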

The nature of test [14]: qHTS assay for environmental chemicals that activate the Aryl hydrocarbon Receptor (AhR) signaling pathway (AID 651777; active means well fitted curve in the direction sought with a large enough effect; an effect the other way counts as inactive or inconclusive; further: % of control where 0% means no effect; nearly all actives have a fitted effect of over 15% in size). The conditions noted are these: 1A2-DRE human hepatoma cells, luciferase, 24 h; activation: stronger effect = higher value. The method, boiled down: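 Human hepatoma 1A2-DRE cells, stably carrying a dioxin response element and CYP1A2 promoter driving luciferase, were exposed to compounds for 24 hr at 37 C and 5% CO2. Luciferase signal was then read after 30 min One-Glo at room temperature.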

Test [15] deals with Peroxisome proliferator-activated receptor alpha (Homo sapiens) (UniProt Q07869). Briefly: qHTS assay for small molecule agonists of the peroxisome proliferator-activated receptor alpha (PPARalpha) signaling pathway (AID 651778; active means well fitted curve in the direction sought with a large enough effect; an effect the other way counts as inactive or inconclusive; further: % of control where 0% means no effect). The settings on record: PathHunter PPARalpha complementation, chemiluminescence, 6 h; max response: stronger effect = higher value. The method, boiled down: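 Chemiluminescence from complemented enzyme reported PPARalpha activation in cells after 6 hr of compound treatment at 37 C. The detection reagent was incubated for 60 min at room temperature, and compounds were scored as agonists.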
Peroxisome proliferator-activated receptor alpha (Homo sapiens), sequence (Q07869 whole entry, looked up): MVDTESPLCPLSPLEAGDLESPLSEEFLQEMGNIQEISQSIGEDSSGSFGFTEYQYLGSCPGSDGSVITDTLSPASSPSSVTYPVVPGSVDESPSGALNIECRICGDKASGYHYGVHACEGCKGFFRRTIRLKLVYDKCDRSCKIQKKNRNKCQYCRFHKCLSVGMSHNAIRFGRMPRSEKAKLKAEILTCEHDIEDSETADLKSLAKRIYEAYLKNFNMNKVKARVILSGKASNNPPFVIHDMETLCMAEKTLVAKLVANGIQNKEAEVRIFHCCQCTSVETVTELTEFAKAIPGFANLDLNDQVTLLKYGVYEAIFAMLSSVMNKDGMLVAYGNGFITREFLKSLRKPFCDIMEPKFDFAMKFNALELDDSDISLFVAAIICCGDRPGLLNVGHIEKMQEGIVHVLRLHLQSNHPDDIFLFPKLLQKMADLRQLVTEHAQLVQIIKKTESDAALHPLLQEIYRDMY

Test [16] can be described thus: qHTS assay for small molecule agonists of the antioxidant response element (ARE) signaling pathway measured by Nrf2-dependant transcriptional activity (AID 720636; active means well fitted curve in the direction sought with a large enough effect in the repeat runs; an effect the other way counts as inactive or inconclusive; further: % of control where 0% means no effect). In short, it runs like this:
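ARE-luc HepG2 cells carrying an Nrf2-responsive luciferase reporter were plated in medium with 1% dialyzed FBS, left 6 hr at 37 C to attach, then exposed to compound for 16 hr. Luciferase luminescence was read after ONE-Glo addition.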

Test [17] is described as follows: qHTS assay for small molecule agonists of the antioxidant response element (ARE) signaling pathway measured by Nrf2-dependant transcriptional activity - cell viability counter screen (AID 720653; active means well fitted curve in the direction sought with a large enough effect in the repeat runs; an effect the other way counts as inactive or inconclusive; further: on the % scale 0 is the no-effect control and ±100 the full control effect). The settings on record: ARE-bla HepG2 viability, CellTiter-Glo ATP luminescence, 16 h; max response: stronger effect = lower value. In short, it runs like this: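 Cytotoxicity counter screen: intracellular ATP quantified by CellTiter-Glo luminescence in the same ARE-bla HepG2 plates, after 16 h compound exposure and a 2 h beta-lactamase substrate step.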

Test [18] is described as follows: qHTS assay for cell viability of HEK293 cells (AID 743288; active means well fitted curve in the direction sought with a large enough effect; an effect the other way counts as inactive or inconclusive; further: on the % scale 0 is the no-effect control and ±100 the full control effect; nearly all actives have a fitted effect of over 50% in size). The settings on record: ATP luminescence (CellTiter-Glo), 18 h; max response: stronger effect = lower value. In short, it runs like this:
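Environmental chemicals tested in qHTS format against parental HEK293 cells; 18 h treatment, 37 C; read-out ATP luminescence (CellTiter-Glo), 30 min RT development.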

A short description of test [19]: qHTS assay for cell viability of the p53RE-bla HCT-116 cell line (AID 743292; active means well fitted curve in the direction sought with a large enough effect; an effect the other way counts as inactive or inconclusive; further: on the % scale 0 is the no-effect control and ±100 the full control effect; nearly all actives have a fitted effect of over 55% in size). In short, it runs like this:
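CellSensor p53RE-bla HCT-116 cells, 4,000/well, preincubated 5 h at 37 C, then exposed to compounds in DMSO for 16 h at 37 C. Viability read as CellTiter-Glo luminescence (intracellular ATP) after 30 min at room temperature.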

Test [20] deals with Glucocorticoid receptor (Homo sapiens) (UniProt P04150). Briefly: qHTS assay for small molecule agonists of glucocorticoid receptor signaling (AID 588532; active means well fitted curve in the direction sought with a large enough effect in the signal ratio, with a control signal flat; the % refers to the signal ratio;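 further: 100% = dexamethasone at 0.1 µM and 0% = DMSO only wells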). The settings on record: HeLa MMTV-bla, beta-lactamase ratio, agonist, 18 h; activation: stronger effect = higher value, percent of dexamethasone control, DMSO zero. In short, it runs like this: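 Quantitative HTS using CellSensor MMTV-bla HeLa cells in charcoal/dextran-treated serum; compounds tested up to 92 uM. After 18 h at 37 C, CCF4 dye reported reporter induction.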
Glucocorticoid receptor (Homo sapiens), sequence (P04150 whole entry, looked up): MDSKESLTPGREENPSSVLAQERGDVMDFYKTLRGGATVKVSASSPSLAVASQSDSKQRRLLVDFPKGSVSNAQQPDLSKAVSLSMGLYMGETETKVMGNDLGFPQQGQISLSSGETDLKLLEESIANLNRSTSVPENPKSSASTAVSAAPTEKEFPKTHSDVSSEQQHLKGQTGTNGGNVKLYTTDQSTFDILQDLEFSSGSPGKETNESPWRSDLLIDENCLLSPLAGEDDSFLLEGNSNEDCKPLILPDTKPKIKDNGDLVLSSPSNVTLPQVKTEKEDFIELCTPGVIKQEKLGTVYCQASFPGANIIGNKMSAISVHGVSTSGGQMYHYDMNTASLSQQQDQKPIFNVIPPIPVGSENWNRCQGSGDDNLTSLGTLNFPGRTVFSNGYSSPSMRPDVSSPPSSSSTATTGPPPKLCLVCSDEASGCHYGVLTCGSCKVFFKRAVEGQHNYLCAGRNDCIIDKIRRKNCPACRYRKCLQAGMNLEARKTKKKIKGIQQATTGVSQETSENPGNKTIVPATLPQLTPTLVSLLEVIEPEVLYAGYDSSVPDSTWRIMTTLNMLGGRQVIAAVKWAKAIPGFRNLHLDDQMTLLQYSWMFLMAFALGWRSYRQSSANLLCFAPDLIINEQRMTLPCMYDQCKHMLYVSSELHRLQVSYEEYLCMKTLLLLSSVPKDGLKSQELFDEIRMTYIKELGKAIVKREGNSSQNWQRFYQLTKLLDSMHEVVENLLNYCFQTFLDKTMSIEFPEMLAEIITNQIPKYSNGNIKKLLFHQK

Peroxisome proliferator-activated receptor delta (Homo sapiens), sequence (Q03181 whole entry, looked up): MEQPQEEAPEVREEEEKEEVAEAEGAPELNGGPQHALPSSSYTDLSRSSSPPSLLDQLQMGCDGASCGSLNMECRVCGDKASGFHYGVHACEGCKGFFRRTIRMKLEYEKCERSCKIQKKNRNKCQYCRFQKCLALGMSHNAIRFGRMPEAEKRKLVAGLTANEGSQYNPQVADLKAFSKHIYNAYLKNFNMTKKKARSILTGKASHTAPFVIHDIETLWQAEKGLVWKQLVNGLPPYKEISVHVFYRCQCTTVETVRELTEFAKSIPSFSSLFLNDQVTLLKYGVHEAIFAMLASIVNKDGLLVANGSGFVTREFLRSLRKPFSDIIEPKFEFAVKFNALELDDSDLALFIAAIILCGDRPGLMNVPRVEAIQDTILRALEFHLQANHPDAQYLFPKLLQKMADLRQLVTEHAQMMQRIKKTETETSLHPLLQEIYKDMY
Bile acid receptor (Homo sapiens), sequence (Q96RI1 whole entry, looked up): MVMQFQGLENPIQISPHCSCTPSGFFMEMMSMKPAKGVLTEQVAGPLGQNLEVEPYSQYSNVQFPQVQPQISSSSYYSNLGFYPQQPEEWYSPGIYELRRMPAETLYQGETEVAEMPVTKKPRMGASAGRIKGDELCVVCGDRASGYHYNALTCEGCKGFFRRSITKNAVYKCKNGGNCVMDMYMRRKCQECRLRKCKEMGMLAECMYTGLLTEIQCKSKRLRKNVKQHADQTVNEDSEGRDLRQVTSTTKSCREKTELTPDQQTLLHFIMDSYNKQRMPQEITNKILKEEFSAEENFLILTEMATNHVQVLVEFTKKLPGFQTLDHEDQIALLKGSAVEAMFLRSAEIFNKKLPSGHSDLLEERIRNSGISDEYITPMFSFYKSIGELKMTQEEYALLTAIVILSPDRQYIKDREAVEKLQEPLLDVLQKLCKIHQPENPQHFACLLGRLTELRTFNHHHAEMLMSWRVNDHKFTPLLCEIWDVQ
Thyroid hormone receptor beta (Homo sapiens), sequence (P10828 whole entry, looked up): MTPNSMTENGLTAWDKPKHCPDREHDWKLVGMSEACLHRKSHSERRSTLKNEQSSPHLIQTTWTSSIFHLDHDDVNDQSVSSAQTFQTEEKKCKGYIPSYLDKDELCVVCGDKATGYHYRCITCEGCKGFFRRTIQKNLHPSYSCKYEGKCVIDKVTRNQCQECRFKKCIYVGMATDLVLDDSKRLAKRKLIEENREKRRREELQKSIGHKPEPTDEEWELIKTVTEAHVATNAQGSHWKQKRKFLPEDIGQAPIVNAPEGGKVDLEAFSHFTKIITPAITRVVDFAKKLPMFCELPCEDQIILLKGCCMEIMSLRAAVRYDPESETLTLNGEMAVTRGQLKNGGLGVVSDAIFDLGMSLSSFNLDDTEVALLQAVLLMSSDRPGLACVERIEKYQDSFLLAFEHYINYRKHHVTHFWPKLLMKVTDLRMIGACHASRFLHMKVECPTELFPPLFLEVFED

With `Nc1nc(N)nc(N)n1`, the Potency entry in test [1], in test [5], in [7], in test [8], in test [16] and in [19] was “inactive” throughout. The activation was 0.442% (inactive) in test [2], -2.16% (inactive) in [12], -1.8% (inactive) in test [13] and -1.1% (inactive) in test [14]. The call in test [3] and in test [6] was inactive. Moreover, the max response was 16% in [4]; -0.207% in test [9]; -7.03% (inactive) in test [10]; -3.29% (inactive) in test [15]; -2.99% (inactive) in [17]; -12% (inactive) in [18]. Moreover, the activity change % (negative = inhibition) in test [11] is -6.25% (inactive).

`COCC(=O)N(c1c(C)cccc1C)N1CCOC1=O`: the Potency result in test [1], in [5], in test [7], in test [8], in [16] and in [19] was “inactive” throughout. The activation in test [2] is -0.109% (inactive); in [12], -3.26% (inactive); in [13], -1.88% (inactive). In addition, the molecule was called inactive in test [3] and in [6]. Also, the max response in [4] was -6.17%; in [9] it was -10.4%; in [10], 4.82% (inactive); in test [15], 0.278% (inactive); in test [17], 1.06% (inactive); in [18] it was 2.38% (inactive).

Take `COc1cccc(C(=O)NN(C(=O)c2cc(C)cc(C)c2)C(C)(C)C)c1C`: the Potency entry in test [1], in test [5], in [7], in test [8] and in test [16] was “inactive” throughout. For the same molecule, the activation in [2] was 4% (inactive); in test [14] it was 1.74% (inactive). The result in [3] was inactive. For the same molecule, the max response is -0.516% in test [4]; -5.99% in test [9]; 0.438% (inactive) in test [15]; 2.48% (inactive) in [17]; -4.45% (inactive) in test [18]. The activity change % (negative = inhibition) in test [11] was -4.61% (inactive).

As for `CC(O)CN(CC(C)O)CC(C)O` (centres undefined), the Potency result in test [1], in test [8] and in [16] was “inactive” in each case. The activation in [2] is 0.256% (inactive); in test [20] it was 4.4% (inactive); in [12] it was -9.86% (inactive). Besides, in [3], the result was inactive. Moreover, the max response in [4] is -32.2%; in test [9] it was -0.813%; in [10] it was 3.2% (inactive); in test [15], -2.83% (inactive); in [17], -8.2% (inactive); in test [18], -4.13% (inactive). Further, the activity change % (negative = inhibition) in [11] is 25% (inactive).
